In the library only some 5.9% were active in any assay of this set; here they are far more common.
TrxR1 inh – inhibitors of rat thioredoxin reductase 1; O89049; recombinant rTrxR1, NADPH fluorescence consumption, selenite substrate; Potency, µM (titrated, usually from 114 µM), for inactives: top-dose activity change, negative = inhibition, usual class: inhibitors; 390,000 tested, 1% active; AID 588453; also: potency is read from the fitted curve at half-maximal effect; nearly all actives have a fitted effect of over 65% in size
Target sequence (O89049 whole entry, looked up): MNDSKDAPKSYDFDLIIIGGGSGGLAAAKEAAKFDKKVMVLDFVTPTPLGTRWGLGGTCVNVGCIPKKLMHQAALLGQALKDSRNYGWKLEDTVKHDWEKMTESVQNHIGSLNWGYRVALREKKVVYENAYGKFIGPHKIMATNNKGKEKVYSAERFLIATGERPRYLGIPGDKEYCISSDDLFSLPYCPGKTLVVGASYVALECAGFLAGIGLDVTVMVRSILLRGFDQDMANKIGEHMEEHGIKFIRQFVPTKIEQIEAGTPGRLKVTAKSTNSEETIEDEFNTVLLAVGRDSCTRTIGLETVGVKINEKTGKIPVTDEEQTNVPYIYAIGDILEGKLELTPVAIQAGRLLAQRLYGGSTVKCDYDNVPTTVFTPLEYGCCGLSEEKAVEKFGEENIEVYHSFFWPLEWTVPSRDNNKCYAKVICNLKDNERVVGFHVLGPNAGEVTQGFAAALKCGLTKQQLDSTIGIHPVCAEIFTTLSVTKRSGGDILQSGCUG
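Rat TrxR1 (90 nM in the dispensed reagent) was pre-reduced with 400 uM NADPH for 5 min at room temperature, then incubated with compound for 15 min. After 400 uM selenite was added, NADPH fluorescence (Ex 340/Em 450 nm) was followed for 8 min.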
GALK inh – galactokinase (human) inhibition | P51570 | Purified GALK, Kinase-Glo residual ATP luminescence | Potency, µM (titrated, usually from 57.5 µM), inactives show at the highest dose activity change, negative = inhibition, actives largely listed as inhibitors | 270,000 tested, 0.007% active; also: potency is read from the fitted curve at half-maximal effect
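Kinase-Glo Plus luminescence measured ATP left after a 1 h room-temperature reaction. The reaction used 5 nM GALK, 100 uM galactose and 35 uM ATP at pH 8.0 (20 mM HEPES, 5 mM MgCl2, 60 mM NaCl, 1 mM DTT, 0.01% BSA).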
Gal4-VP16 FLuc – Gal4-VP16 reporter inhibition counter-screen. Drosophila S2 Gal4-VP16 UAS-luciferase, luminescence, 20 h. Potency, µM (highest dose often 53.6 µM), for the others: at the top dose activity, negative = inhibition, usual class: inhibitors. 310,000 tested, 3.5% active. AID 2546;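 also: Gal4-VP16 expression switched on by copper sulfate through the metallothionein promoter; potency is read from the fitted curve at half-maximal effect; nearly all actives have a fitted effect of over 50% in size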
RORg inh – ROR gamma (mouse) transcription inhibition | 310,000 tested, 5.4% active | Potency, µM (series often up to 53.6 µM), inactives show at the top dose activity change, negative = inhibition, most hits filed as inhibitors | Drosophila S2 Gal4-RORgamma UAS-luciferase reporter, 20 h | P51450; also: potency is read from the fitted curve at half-maximal effect; nearly all actives have a fitted effect of over 60% in size
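ROR gamma transcriptional activity was tracked as Gal4-UAS luciferase output in stably transfected Drosophila Schneider cells, with compound added 1 hr before 700 uM copper sulfate induction and a 20 hr ambient-temperature incubation.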
Coupling enz – coupling enzyme interference in Giardia aldolase counter-screen | coupling enzyme system counterscreen, AmpLite Red fluorescence | activity change, negative = inhibition, % at 58.2 µM, hits read low | 290,000 tested, 0.67% active | AID 2472; in the data active = activity change below about -30%
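Counterscreen of the coupled detection system alone, without aldolase: glyceraldehyde-3-phosphate coupling enzymes plus AmpLite Red readout. Compounds at 57.5 uM final, 10 min RT preincubation, 20 min RT reaction, fluorescence 525/598 nm.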
TrxR1 substrate – substrates of rat thioredoxin reductase 1; O89049; purified TrxR1 substrate turnover, NADPH consumption readout; Potency, µM (highest dose often 114 µM), without a hit: at the highest dose activity change, negative = substrate turnover; 390,000 tested, 0.01% active; AID 588456; also: potency is read from the fitted curve at half-maximal effect; nearly all actives have a fitted effect of over 50% in size
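Rat TrxR1, dispensed at 90 nM, was prereduced with 400 uM NADPH (final) for 5 min at ~22 deg C, then incubated with compound 15 min before 400 uM selenite. A first-read NADPH fluorescence drop versus no-compound background flagged substrates.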
An asterisk follows results filed as active; [ ] = another dose, or the depositor's remark. Unless noted, calls follow the shape of the dose curve; as a rule, active = well fitted curve in the direction sought with a large enough effect; inconclusive = small, poorly fitted or top-dose-only effect, or another doubt; inactive = no such curve, though single readings can be large; an effect the other way counts as inactive or inconclusive. % is scaled to controls: 0 for no effect and ±100 for the full control effect.

CCOC(=O)C1Oc2ccccc2C(c2ccc(C)cc2)=C1C(=O)OC (configuration not stated) was read as TrxR1 inh -2.0%, Gal4-VP16 FLuc -7.3%, RORg inh 10.1%, Coupling enz 0.5 and TrxR1 substrate -10.9%.
For CC(=O)C(Sc1nccc(-c2cccs2)n1)C(C)=O the results were TrxR1 inh 19.5%[57.1 µM], GALK inh 4.9%, Gal4-VP16 FLuc 9.2%, RORg inh 2.8%, Coupling enz -50.9* and TrxR1 substrate -8.7%.
Screening Oc1c(C(Nc2cccc(C(F)(F)F)c2)c2ccncc2)ccc2cccnc12 (configuration not stated) returned TrxR1 inh -41.3%, GALK inh -0.7%, Gal4-VP16 FLuc 5.62µM*, RORg inh 3.98µM*, Coupling enz -1.2 and TrxR1 substrate 6.4%[57.1 µM].
O=C(NNC(=O)c1ccccc1O)c1ccc(Cl)cc1 was read as TrxR1 inh 26.2%[57.1 µM], GALK inh 0.8%, Gal4-VP16 FLuc inconclusive, RORg inh 8.91µM*, Coupling enz 4.6 and TrxR1 substrate 7.4%[57.1 µM].
For CCn1c2ccccc2c2nnc(SCC(=O)c3ccccc3)nc21 the results were TrxR1 inh 0.9%, GALK inh 0.8%, Gal4-VP16 FLuc 4.4%, RORg inh 12.6µM*, Coupling enz -0.4 and TrxR1 substrate 2.6%.
`CCOC(=O)N[C@H](Cc1c[nH]c2ccccc12)C(=O)Nc1cccc(Cl)c1` gave TrxR1 inh 21.5% and TrxR1 substrate 3.6%.
For Cc1ccc(NC(=S)NCCc2c[nH]c3ccccc23)c(C)c1 the results were TrxR1 inh -1.4%, GALK inh -0.5%, Gal4-VP16 FLuc 17.8µM*, RORg inh 7.94µM*, Coupling enz -4.3 and TrxR1 substrate 0.6%.
`O=C(N/N=C/c1cc(Br)c(Br)o1)C(O)c1ccccc1` (configuration not stated) gave TrxR1 inh inconclusive, GALK inh 0.0%, Gal4-VP16 FLuc -8.6%, RORg inh -1.5%, Coupling enz -2.4 and TrxR1 substrate 5.8%[57.1 µM].
For Cc1cccc(N2CCN(C(=O)C3CCN(c4ncnc5c4nc4n5CCCCC4)CC3)CC2)c1C the results were TrxR1 inh -2.9%, GALK inh -4.0%, Gal4-VP16 FLuc 8.91µM*, RORg inh inconclusive and TrxR1 substrate -10.0%.
Screening COc1cc2[nH]c3c(N4CCN(c5ccc(Cl)cc5)CC4)ncnc3c2cc1OC returned TrxR1 inh 23.1%, GALK inh 0.1%, Gal4-VP16 FLuc inconclusive, RORg inh -20.5%, Coupling enz -1.0 and TrxR1 substrate 35.6%.
Screening O=C(N/N=C/c1cc(Br)ccc1O)c1cccc(N2CCCC2=O)c1 returned TrxR1 inh 10.1%, GALK inh 0.9%, Gal4-VP16 FLuc 5.62µM*, RORg inh 1µM*, Coupling enz 0.6 and TrxR1 substrate 4.8%.
COc1cccc2oc(-c3ccccc3)cc(=O)c12 was read as Gal4-VP16 FLuc inconclusive, RORg inh 11.2µM* and Coupling enz -3.4.
Screening O=C(NC(=S)NNC(=O)c1ccc(Cl)cc1Cl)c1cccnc1 returned TrxR1 inh -21.5%, GALK inh -0.1%, Gal4-VP16 FLuc 20µM*, RORg inh 12.6µM*, Coupling enz -5.5 and TrxR1 substrate -1.5%.
Cc1ccc(-c2cc(C(=O)NCCCn3ccnc3)c3cc(Br)ccc3n2)o1 was read as TrxR1 inh 14.1µM*, GALK inh 0.2%, Gal4-VP16 FLuc 0.8%, RORg inh -2.0%, Coupling enz -1.7 and TrxR1 substrate 26.5%[57.1 µM].
For Cc1cc(C)cc(NC(=S)NC(=O)C2CC2)c1 the results were TrxR1 inh inconclusive, GALK inh 0.5%, Gal4-VP16 FLuc 6.31µM*, RORg inh 7.08µM* and TrxR1 substrate -10.3%.
`CC(C)NC(=S)NNc1ncnc2sc3c(c12)CC(C)(C)OC3` gave TrxR1 inh 1.2% and TrxR1 substrate 5.9%.
O=C(CNc1ccc2c(c1)OCO2)N/N=C\c1cn(Cc2ccccc2)c2ccccc12 was read as TrxR1 inh -30.2%, Gal4-VP16 FLuc inconclusive, RORg inh 12.6µM*, Coupling enz -0.5 and TrxR1 substrate -11.4%.
For O=C(N[C@@H](CO)C(=O)NCc1ccccc1)c1ccc(C(F)(F)F)cc1 the results were TrxR1 inh 11.9%, Gal4-VP16 FLuc 18.2%, RORg inh 7.2%, Coupling enz 1.3 and TrxR1 substrate 5.8%.
`CC(C)CC(=O)Nc1ccc(N2CCN(C(=O)c3cccs3)CC2)cc1` gave TrxR1 inh 0.2%, GALK inh 16.9%, Gal4-VP16 FLuc 3.4%, RORg inh 17.0%, Coupling enz 0.5 and TrxR1 substrate -4.0%.
Screening Nc1ccc2oc(-c3cc(Br)ccc3Cl)nc2c1 returned TrxR1 inh 14.0%, GALK inh -0.2%, Gal4-VP16 FLuc 4.7%, RORg inh 11.8%, Coupling enz 0.6 and TrxR1 substrate 3.8%.
For CCCn1c(C)nc2cc(Cl)c(N3CCN(c4nc(-c5ccc(C)cc5)cs4)CC3)cc21 the results were TrxR1 inh 2.4%, Gal4-VP16 FLuc inconclusive, RORg inh 4.47µM*, Coupling enz -0.2 and TrxR1 substrate -7.2%.
Screening CCn1c(=O)cc(SCC(=O)NCC2CCCO2)c2ccccc21 (configuration not stated) returned TrxR1 inh 14.7%, GALK inh 1.7%, Gal4-VP16 FLuc 1.5%, RORg inh -1.7%, Coupling enz 0.3 and TrxR1 substrate 11.9%.
COc1ccc(NC(=O)N/C=C/c2ccco2)cc1 was read as TrxR1 inh inconclusive, GALK inh 4.8%, Gal4-VP16 FLuc 2.2%, RORg inh 29.6%, Coupling enz -3.3 and TrxR1 substrate 0.2%.
For COc1ccc(CNC(=O)Cc2ccc(OC)c(S(=O)(=O)N3CCOCC3)c2)cc1 the results were TrxR1 inh -5.4%, GALK inh 0.2%, Gal4-VP16 FLuc -0.1%, RORg inh 3.4%, Coupling enz -0.5 and TrxR1 substrate -9.6%.
`CN(C)CCC(=O)c1ccc2c(c1)OCO2` gave TrxR1 inh 0.316µM*, GALK inh 10.9%, Gal4-VP16 FLuc 6.31µM*, RORg inh 2.24µM*, Coupling enz -1.7 and TrxR1 substrate 8.8%.
Screening CCC(=O)N1CCc2cc(S(=O)(=O)CCC(=O)NCc3ccccc3Cl)ccc21 returned TrxR1 inh 18.2% and TrxR1 substrate -2.2%.
C=CCC(CC=C)(NC(=O)c1ccccc1)c1ccccc1 was read as TrxR1 inh -5.1%, Gal4-VP16 FLuc 17.8µM*, RORg inh -14.7%, Coupling enz 1.8 and TrxR1 substrate 0.4%.

Screening data: PubChem BioAssay, National Center for Advancing Translational Sciences (NCATS)
